Here are results for four compounds from PubChem BioAssay AID1928 (Vanderbilt High Throughput Screening Facility, 2009).

Calls of active or inactive are those of the source. How the calls were made is not given here.

The target of the test is Muscarinic acetylcholine receptor M5 (Homo sapiens) (UniProt P08912). The test can be described thus: hM5 positive allosteric modulation, ACh fold-shift, SAR follow-up, selectivity assay for M4 PAM project, cell-based, analogs, calcium (AID 1928). To be noted: hM5-expressing cells, ACh CRC fold-shift; series mostly up to 1 µM.
Sequence of Muscarinic acetylcholine receptor M5 (Homo sapiens) (P08912 whole entry, looked up): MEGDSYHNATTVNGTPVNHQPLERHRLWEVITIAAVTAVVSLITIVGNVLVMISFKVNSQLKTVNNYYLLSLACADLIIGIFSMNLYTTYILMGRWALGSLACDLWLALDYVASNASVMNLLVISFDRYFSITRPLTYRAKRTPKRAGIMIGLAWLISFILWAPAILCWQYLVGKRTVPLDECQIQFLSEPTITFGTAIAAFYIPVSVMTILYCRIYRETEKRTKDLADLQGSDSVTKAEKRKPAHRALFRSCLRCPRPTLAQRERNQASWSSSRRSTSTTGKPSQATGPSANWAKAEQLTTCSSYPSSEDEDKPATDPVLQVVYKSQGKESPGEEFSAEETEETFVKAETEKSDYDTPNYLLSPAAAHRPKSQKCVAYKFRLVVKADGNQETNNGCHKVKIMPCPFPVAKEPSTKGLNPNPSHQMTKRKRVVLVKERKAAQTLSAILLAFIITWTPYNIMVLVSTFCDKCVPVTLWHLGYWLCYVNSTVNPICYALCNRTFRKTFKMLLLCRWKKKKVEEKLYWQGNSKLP
For `Cc1cc(OCc2ccncc2)nc2sc(C(=O)NCc3cc(F)ccc3F)c(N)c12`, the outcome was inactive.

`Cc1cc(OCCN2CCOCC2)nc2sc(C(=O)NC(C)(C)C)c(N)c12`: the result was inactive. For the compound `Cc1cc(OCc2ccncc2)nc2sc(C(=O)NCc3cccc(F)c3F)c(N)c12`, the outcome was inactive. With `COc1ccc(CNC(=O)c2sc3nc(OCc4ccncc4)cc(C)c3c2N)cc1`, the result was inactive.
